Measurements: PubChem BioAssay (NCATS)
Inconclusive results are not listed. Calls of active or inactive are those of the source. Unless noted, calls follow the shape of the dose curve; as a rule, active = well fitted curve in either direction with a large enough effect (not every such curve was filed as active); inconclusive = small, poorly fitted or top-dose-only effect, or another doubt; inactive = flat fitted curve, though single readings scatter.

How the values were obtained:
[1] = biological target: Lysosomal acid glucosylceramidase (Homo sapiens) (UniProt P04062); experiment: Glucocerebrosidase-p2 (AID 348; in the data active = potency below about 10 µM; also: potency is read from the fitted curve at half-maximal effect); details: purified GBA, blue fluorogenic substrate, 40 min
Sequence of Lysosomal acid glucosylceramidase (Homo sapiens) (P04062 whole entry, looked up): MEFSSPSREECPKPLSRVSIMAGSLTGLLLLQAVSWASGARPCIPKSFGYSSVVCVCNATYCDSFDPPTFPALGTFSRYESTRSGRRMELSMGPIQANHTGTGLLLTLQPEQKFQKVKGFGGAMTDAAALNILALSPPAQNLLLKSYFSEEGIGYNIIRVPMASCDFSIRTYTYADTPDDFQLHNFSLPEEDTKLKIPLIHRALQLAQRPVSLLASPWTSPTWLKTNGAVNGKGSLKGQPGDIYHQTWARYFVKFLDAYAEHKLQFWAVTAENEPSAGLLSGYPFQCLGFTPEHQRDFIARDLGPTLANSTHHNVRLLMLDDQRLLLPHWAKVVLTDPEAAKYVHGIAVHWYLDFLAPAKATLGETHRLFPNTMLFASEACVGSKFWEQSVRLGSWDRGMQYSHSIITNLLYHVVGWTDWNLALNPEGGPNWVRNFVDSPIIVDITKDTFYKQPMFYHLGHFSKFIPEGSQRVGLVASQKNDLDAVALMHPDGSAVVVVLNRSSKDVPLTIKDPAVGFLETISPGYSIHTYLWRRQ
Outline: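 Normal human glucocerebrosidase (0.2 nM) with blue fluorogenic substrate (80 uM final) in citrate/phosphate pH 5.9 with 10mM sodium taurocholate, 0.01% tween-20; 40 min RT, NaOH/glycine stop; fluorescence Ex 365/Em 440; AC50 from a titration from 0.6 nM upwards.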

[2] = AP1 Signaling Pathway (AID 357); details: ME-180 AP-1-bla reporter, EGF-induced, beta-lactamase ratio, 5 h; at 7.69 µM (top of the series) unless noted;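 also: ME-180 reporter cells stimulated with EGF at its EC50 level; % is scaled to controls: 0 for no effect and ±100 for the full control effect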
Outline: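 Cells are seeded overnight, exposed to compound titrations and an EC50 level of EGF for 5 hours at 37 °C, then loaded with CCF4 dye for 2.5 hours. Beta-lactamase activity under the AP-1 element is read as a blue/green ratio.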

[3] = biological target: Cytochrome P450 1A2 (Homo sapiens) (UniProt P05177); experiment: p450-cyp1a2 (AID 410; calls by dose curve; also: potency is read from the fitted curve at half-maximal effect;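 as to activity change, negative = inhibition: -100% = full effect of reference inhibitor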); details: recombinant CYP1A2, luciferin-ME demethylation, luminescence; series mostly up to 11.4 µM
Sequence of Cytochrome P450 1A2 (Homo sapiens) (P05177 whole entry, looked up): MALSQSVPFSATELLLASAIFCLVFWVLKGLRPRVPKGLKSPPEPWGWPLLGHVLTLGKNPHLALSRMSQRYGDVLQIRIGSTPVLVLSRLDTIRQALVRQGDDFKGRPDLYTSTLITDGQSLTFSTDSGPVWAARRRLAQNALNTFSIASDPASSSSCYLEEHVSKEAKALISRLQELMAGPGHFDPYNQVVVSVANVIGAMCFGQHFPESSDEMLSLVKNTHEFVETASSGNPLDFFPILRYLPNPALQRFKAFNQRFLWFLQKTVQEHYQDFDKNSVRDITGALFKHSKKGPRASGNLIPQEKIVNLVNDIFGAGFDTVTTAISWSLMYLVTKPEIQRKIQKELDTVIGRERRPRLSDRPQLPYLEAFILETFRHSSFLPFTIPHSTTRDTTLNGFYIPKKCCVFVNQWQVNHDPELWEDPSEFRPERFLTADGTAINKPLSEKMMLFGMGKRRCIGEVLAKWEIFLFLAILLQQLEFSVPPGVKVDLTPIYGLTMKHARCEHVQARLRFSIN
Outline: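 20nM CYP1A2, 100uM Luciferin-ME (=Km), 100mM KPO4; cpd 10 min RT; +NADPH regen, 60 min RT; stop/detect 20 min; luminescence. Normalized to furafylline 57 uM = full inhibition.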

[4] = NFAT Signaling Pathway (AID 444); details: Jurkat NFAT-bla M1, carbachol, beta-lactamase ratio, 5 h; at 7.69 µM (top of the series) unless noted;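 also: carbachol stimulus at about its EC50 of 1 µM final; % is scaled to controls: 0 for no effect and ±100 for the full control effect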
Outline: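 Jurkat cells carrying an NFAT-driven β-lactamase reporter and co-transfected muscarinic M1 receptor were treated with compound plus carbachol (1 uM final, an EC50 level) for 5 h at 37 °C. CCF4 loading followed for 1 h at RT; 460/530 nm ratio gave %activity.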

[5] = Stat Signaling Pathway (AID 446); details: ME-180 SIE beta-lactamase reporter, IL-6 stimulated, 5 h; at 7.69 µM (top of the series) unless noted;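 also: ME-180 cervical cancer cells given 40 pM IL-6 alongside compound; SIE-controlled beta-lactamase reporter measured as 460/530 nm FRET emission ratio; % is scaled to controls: 0 for no effect and ±100 for the full control effect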
Outline: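 Emission at 460 and 530 nm (excitation 405 nm) reports SIE-controlled beta-lactamase in ME-180 cells. Cells received compound with 40 pM IL-6 for 5 hrs at 37 C; data scaled between 300 pM IL-6 and 125 nM JAK-inhibitor controls.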

[6] = biological target: Glucocorticoid receptor (Homo sapiens) (UniProt P04150); experiment: GR-GFP Redistribution (AID 450;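 active = compounds whose dose series gives a full or clear partial fitted curve of increased nuclear translocation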; also: potency is read from the fitted curve at half-maximal effect); details: U2OS GR-GFP nuclear translocation, laser cytometry, 2 h
Sequence of Glucocorticoid receptor (Homo sapiens) (P04150 whole entry, looked up, the tested form may be a part): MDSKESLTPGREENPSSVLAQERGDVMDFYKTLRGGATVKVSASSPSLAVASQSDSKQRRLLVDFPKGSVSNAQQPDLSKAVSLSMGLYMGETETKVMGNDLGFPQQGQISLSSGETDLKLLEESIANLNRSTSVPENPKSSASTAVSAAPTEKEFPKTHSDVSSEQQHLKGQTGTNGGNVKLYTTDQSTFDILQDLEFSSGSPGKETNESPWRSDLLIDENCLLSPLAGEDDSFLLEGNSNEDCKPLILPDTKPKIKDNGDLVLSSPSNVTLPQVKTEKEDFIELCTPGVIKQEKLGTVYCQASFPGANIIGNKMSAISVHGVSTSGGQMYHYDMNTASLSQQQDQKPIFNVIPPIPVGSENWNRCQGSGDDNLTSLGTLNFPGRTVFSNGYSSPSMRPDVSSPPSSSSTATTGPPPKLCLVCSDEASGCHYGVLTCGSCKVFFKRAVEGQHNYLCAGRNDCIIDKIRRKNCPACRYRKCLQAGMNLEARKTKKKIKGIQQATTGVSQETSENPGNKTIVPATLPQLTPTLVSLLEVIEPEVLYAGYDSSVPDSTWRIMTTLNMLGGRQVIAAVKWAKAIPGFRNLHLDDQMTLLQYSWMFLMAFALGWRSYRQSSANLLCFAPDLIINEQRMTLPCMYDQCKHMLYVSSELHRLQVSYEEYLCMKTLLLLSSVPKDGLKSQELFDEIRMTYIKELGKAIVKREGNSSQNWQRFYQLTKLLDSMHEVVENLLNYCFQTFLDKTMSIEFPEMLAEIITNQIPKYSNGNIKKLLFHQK

[7] = biological target: Glucocorticoid receptor (Homo sapiens) (UniProt P04150); experiment: GR-EFC Redistribution (AID 451; calls by dose curve; also: potency is read from the fitted curve at half-maximal effect); details: CHO-K1 GR-EFC translocation, beta-gal luminescence, 2 h
Outline: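 CHO-K1 cells stably expressing nuclear-localized β-gal enzyme acceptor and GR fused C-terminally to the enzyme donor fragment; ligand-driven nuclear translocation restores β-gal by complementation. Compounds titrated up to 46 uM final, 2 h at 37 °C; luminescence read.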

[8] = biological target: Mitogen-activated protein kinase 10 (Mus musculus) (UniProt Q61831); experiment: JNK3 AlphaScreen Assay (AID 530); details: JNK3 lysate, c-Jun phosphorylation; series mostly up to 57.1 µM;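 also: kinase came from lysate of stimulated human HepG2 cells; signal reports phosphorylation of biotinylated GST-cJun 1-79 at Ser73 with 10 µM ATP; % is scaled to controls: 0 for no effect and ±100 for the full control effect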
Outline: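 Biotinylated GST-cJun(1-79) served as substrate for JNK3 in HepG2 lysates stimulated with IL-1beta and TNF-alpha. ATP was 10 uM final, pH 7.6. Ser73 phosphorylation was quantified by AlphaScreen (680 nm excitation).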

[9] = biological target: 3',5'-cyclic-AMP phosphodiesterase 4B (Homo sapiens) (UniProt Q07343); experiment: qHTS Assay for Inhibitors of PDE-IV (AID 607; active = well fitted activation curve with a large enough effect in the main read-out, with a control signal flat, not every such curve was filed as active; also: % of control where 0% means no effect); details: HEK293 ACTOne CNG channel cells, membrane potential fluorescence; series mostly up to 22.9 µM
Sequence of 3',5'-cyclic-AMP phosphodiesterase 4B (Homo sapiens) (Q07343 whole entry, looked up): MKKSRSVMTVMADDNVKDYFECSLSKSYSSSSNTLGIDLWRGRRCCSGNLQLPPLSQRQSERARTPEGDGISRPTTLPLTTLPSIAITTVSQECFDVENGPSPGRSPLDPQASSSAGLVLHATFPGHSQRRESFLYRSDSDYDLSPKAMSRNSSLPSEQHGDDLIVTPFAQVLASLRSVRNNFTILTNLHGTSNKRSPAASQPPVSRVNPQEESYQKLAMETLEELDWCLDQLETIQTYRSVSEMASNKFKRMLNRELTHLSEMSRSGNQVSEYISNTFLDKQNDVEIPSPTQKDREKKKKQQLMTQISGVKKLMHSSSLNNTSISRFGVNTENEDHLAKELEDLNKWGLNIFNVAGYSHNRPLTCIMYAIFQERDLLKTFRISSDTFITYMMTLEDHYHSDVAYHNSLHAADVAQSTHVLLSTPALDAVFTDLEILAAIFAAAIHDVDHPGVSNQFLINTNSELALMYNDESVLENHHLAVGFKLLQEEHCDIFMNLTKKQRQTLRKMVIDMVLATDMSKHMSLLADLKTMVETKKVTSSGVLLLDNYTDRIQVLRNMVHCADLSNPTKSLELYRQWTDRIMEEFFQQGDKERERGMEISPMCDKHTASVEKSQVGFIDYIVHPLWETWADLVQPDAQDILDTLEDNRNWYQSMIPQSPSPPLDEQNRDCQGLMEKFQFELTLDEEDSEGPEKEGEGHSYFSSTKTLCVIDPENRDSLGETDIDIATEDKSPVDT
Outline: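 The readout is membrane depolarisation from a cAMP-sensing CNG channel, detected with a potential dye at ex 535/em 590. Cells were HEK293-derived (endogenous PDE-IV) at 1000 cells/well, titrated up to 22.9 uM final.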

[10] = qHTS Assay for Identification of Small Molecule Agonists for Hypoxia Response Element Signaling Pathway (AID 914; active = well fitted activation curve with a large enough effect in the signal ratio, with a control signal flat, not every such curve was filed as active; the % refers to the signal ratio; also: % of control where 0% means no effect); details: ME-180 (cervical carcinoma) HRE-bla reporter, beta-lactamase ratio, CoCl2, 17 h; hits give high values
Outline: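 Compounds in a titration series were added to ME-180 reporter cells alongside an EC50 level of CoCl2. After 17 hours, beta-lactamase activity was read as the 460nm/530nm emission ratio of CCF4, giving AC50 values.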

[11] = biological target: Cytochrome P450 2C9 (Homo sapiens) (UniProt P11712); experiment: qHTS Assay for Inhibitors and Substrates of Cytochrome P450 2C9 (AID 883; active = well fitted curve in the direction sought with a large enough effect; an effect the other way counts as inactive or inconclusive; also: potency is read from the fitted curve at half-maximal effect; nearly all actives have a fitted effect of over 60% in size); details: recombinant CYP2C9, luciferin-H luminescence, 60 min; series mostly up to 57.1 µM
Sequence of Cytochrome P450 2C9 (Homo sapiens) (P11712 whole entry, looked up): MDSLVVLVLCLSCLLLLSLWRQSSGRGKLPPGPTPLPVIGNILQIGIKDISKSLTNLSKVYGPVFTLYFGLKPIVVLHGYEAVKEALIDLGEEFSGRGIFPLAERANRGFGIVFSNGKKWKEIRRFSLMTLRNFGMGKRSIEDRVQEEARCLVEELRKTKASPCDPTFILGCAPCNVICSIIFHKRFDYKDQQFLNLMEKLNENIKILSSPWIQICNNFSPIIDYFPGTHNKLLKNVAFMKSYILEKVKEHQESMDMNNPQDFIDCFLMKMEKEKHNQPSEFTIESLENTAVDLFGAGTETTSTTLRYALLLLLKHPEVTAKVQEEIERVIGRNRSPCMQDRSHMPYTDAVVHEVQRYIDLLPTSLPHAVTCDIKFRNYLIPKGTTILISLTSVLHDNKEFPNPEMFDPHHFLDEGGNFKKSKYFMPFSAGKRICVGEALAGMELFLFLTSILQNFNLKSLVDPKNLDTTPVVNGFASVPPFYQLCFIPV
Outline: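 A luminogenic readout tracked human CYP2C9 (10nM) converting deoxyluciferin (100uM, at KM) in 25mM KPO4 during 60 min at 37C with regenerated NADPH. Values normalized to 57uM sulphaphenazole as complete inhibition.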

[12] = biological target: Cytochrome P450 3A4 (Homo sapiens) (UniProt P08684); experiment: qHTS Assay for Activators of Cytochrome P450 3A4 (AID 885; active = well fitted curve in the direction sought with a large enough effect; an effect the other way counts as inactive or inconclusive; also: nearly all actives have a fitted effect of over 65% in size); details: recombinant CYP3A4, Luciferin-PPXE luminescence, 60 min; series mostly up to 57.1 µM
Sequence of Cytochrome P450 3A4 (Homo sapiens) (P08684 whole entry, looked up): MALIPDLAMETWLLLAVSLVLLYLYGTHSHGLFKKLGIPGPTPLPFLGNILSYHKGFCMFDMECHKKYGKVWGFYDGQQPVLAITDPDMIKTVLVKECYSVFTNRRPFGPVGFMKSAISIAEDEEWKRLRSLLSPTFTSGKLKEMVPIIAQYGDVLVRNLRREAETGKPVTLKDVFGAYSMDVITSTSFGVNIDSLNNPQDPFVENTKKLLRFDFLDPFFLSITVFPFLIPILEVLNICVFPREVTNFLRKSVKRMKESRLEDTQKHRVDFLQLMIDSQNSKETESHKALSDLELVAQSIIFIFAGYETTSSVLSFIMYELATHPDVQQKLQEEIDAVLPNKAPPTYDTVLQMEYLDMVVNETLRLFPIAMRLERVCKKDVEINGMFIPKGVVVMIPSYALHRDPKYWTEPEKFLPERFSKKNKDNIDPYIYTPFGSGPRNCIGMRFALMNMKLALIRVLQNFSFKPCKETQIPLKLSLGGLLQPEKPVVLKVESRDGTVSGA
Outline: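 Activators are scored by enhanced luminescence from CYP3A4 conversion of luciferin-PPXE (25uM, equal to KM) to luciferin, after 60 min at RT with an NADPH-regenerating system.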

[13] = biological target: Cytochrome P450 2D6 (Homo sapiens) (UniProt P10635); experiment: qHTS Assay for Inhibitors and Substrates of Cytochrome P450 2D6 (AID 891; active = well fitted curve in the direction sought with a large enough effect; an effect the other way counts as inactive or inconclusive; also: potency is read from the fitted curve at half-maximal effect; nearly all actives have a fitted effect of over 60% in size); details: recombinant CYP2D6, luciferin-ME EGE luminescence; series mostly up to 11.4 µM
Sequence of Cytochrome P450 2D6 (Homo sapiens) (P10635 whole entry, looked up): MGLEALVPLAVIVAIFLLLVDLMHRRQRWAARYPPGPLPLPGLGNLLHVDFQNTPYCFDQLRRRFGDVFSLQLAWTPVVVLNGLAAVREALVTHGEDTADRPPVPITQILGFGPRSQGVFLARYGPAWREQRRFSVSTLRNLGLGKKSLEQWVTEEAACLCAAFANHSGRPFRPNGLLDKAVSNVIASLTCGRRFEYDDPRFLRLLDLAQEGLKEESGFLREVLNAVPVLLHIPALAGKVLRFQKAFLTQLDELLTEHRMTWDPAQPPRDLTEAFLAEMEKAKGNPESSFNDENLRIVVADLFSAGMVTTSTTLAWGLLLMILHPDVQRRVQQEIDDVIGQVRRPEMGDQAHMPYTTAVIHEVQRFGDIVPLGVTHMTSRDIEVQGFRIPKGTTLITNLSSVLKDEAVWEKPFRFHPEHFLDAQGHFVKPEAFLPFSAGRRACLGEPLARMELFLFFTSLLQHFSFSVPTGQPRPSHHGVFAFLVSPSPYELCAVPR
Outline: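 Luminescent read-out of luciferin formed by 5 nM human CYP2D6 demethylating 30 uM Luciferin-ME EGE (Km level) over 60 min at room temperature after NADPH regeneration addition. Data normalized to full inhibition by 1.43 uM quinidine.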

[14] = biological target: Luciferin 4-monooxygenase (Photinus pyralis) (UniProt P08659); experiment: Biochemical firefly luciferase enzyme assay for NPC (AID 624030; active = well fitted curve in the direction sought with a large enough effect; an effect the other way counts as inactive or inconclusive;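 also: purified P. pyralis luciferase at 10 nM with luciferin and ATP substrate; 0% = DMSO and -100% = full luciferase inhibition by PTC124 control; nearly all actives have a fitted effect of over 70% in size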); details: purified P. pyralis luciferase, luminescence, 5 min; series mostly up to 58.6 µM
Sequence of Luciferin 4-monooxygenase (Photinus pyralis) (P08659 whole entry, looked up): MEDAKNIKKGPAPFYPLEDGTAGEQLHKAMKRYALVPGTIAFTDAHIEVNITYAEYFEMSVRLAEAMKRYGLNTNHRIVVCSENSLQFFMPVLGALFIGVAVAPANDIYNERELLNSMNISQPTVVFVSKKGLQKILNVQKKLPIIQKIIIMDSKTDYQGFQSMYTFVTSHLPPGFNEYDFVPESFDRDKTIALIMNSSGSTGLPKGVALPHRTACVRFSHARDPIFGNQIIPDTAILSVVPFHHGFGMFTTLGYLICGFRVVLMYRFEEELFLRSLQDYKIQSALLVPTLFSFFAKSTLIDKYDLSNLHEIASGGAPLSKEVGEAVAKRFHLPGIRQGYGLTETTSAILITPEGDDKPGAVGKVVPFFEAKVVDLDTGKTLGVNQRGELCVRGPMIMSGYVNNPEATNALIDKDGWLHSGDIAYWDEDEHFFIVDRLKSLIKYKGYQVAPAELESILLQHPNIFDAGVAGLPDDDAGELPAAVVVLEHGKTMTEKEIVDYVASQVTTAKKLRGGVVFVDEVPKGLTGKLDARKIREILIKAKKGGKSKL
Outline: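 Counter-screen for direct inhibition of the luciferase enzyme by approved-drug library compounds, run at 10 nM enzyme in 50 mM Tris acetate (final). Luminescence was read within 5 min of enzyme-buffer addition and normalized to PTC124 versus DMSO (0%).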

N[C@@H](Cc1ccccc1)P(=O)(O)O
inactive: Potency [1] > 11.4 µM | activity change, negative = inhibition [2] -2.48% | Potency [3] | activity change, negative = inhibition [4] 12.4% | activity, negative = inhibition [5] -2.79% | Potency [6] > 46 µM | Potency [7] > 9.22 µM | activity change, negative = inhibition [8] 3.3% [at 11.4 µM] | outcome [9]

c1ccc(C[N+]23CN4CN(CN(C4)C2)C3)cc1
inactive: Potency [1] > 11.4 µM | activity change, negative = inhibition [2] 0.854% | activity change, negative = inhibition [3] -10.1% [at 2.29 µM] | activity change, negative = inhibition [4] 6.01% | activity, negative = inhibition [5] 6.74% | Potency [6] > 46 µM | Potency [7] > 9.22 µM | activity change, negative = inhibition [8] -2.9% [at 11.4 µM] | outcome [9]

O=C(O)[C@@H](Br)[C@H](Br)C(=O)O
inactive: Potency [1] > 11.4 µM | activity change, negative = inhibition [2] -8.85% | Potency [3] | activity change, negative = inhibition [4] 12.2% | activity, negative = inhibition [5] 3.93% | Potency [6] > 46 µM | Potency [7] > 9.22 µM | activity change, negative = inhibition [8] -1.13% [at 11.4 µM] | outcome [9]

CN1C[C@H](C(=O)N[C@@]2(C)O[C@@]3(O)[C@H]4CCCN4C(=O)[C@@H](Cc4ccccc4)N3C2=O)C=C2c3cccc4[nH]cc(c34)C[C@@H]21
active: Potency [3] 3.16 µM
inactive: Potency [1] > 11.4 µM | activity change, negative = inhibition [2] 2.32% | activity change, negative = inhibition [4] -0.805% | activity, negative = inhibition [5] 0.776% | Potency [6] > 46 µM | Potency [7] > 9.22 µM | activity change, negative = inhibition [8] -2.44% [at 11.4 µM] | outcome [9]

COc1cc(CCN)c(OC)c(OC)c1
active: Potency [3] 3.16 µM
inactive: Potency [1] > 11.4 µM | activity change, negative = inhibition [2] 7.8% | activity change, negative = inhibition [4] -9.45% | activity, negative = inhibition [5] -3.83% | Potency [6] > 46 µM | Potency [7] > 9.22 µM | activity change, negative = inhibition [8] 4.46% [at 11.4 µM] | outcome [9]

O=C(O)CSCC(=O)O
inactive: Potency [1] > 11.4 µM | activity change, negative = inhibition [2] -1.42% | Potency [3] | activity change, negative = inhibition [4] 2.38% | activity, negative = inhibition [5] 7.17% | Potency [6] > 46 µM | Potency [7] > 9.22 µM | activity change, negative = inhibition [8] 8.86% [at 11.4 µM] | outcome [9]

C[C@@H]1O[C@H](OC2[C@@H](O)[C@H](O)C(O)[C@H](O)[C@H]2O)[C@@H](N)C[C@@H]1N=C(N)C(=O)O (stereo not given in full)
inactive: Potency [1] > 11.4 µM | activity change, negative = inhibition [2] -0.614% | activity change, negative = inhibition [3] 1.2% [at 2.29 µM] | activity change, negative = inhibition [4] 8.22% | activity, negative = inhibition [5] 8.32% | Potency [6] > 46 µM | Potency [7] > 9.22 µM | activity change, negative = inhibition [8] 1.04% [at 11.4 µM] | outcome [9] | activation [10] 3.06%

O=C(C[C@H](c1ccccc1)c1c(O)c2ccccc2oc1=O)c1ccccc1
active: Potency [11] 0.631 µM
inactive: Potency [1] > 11.4 µM | activity change, negative = inhibition [2] 2.29% | activity change, negative = inhibition [3] -12.6% [at 2.29 µM] | activity change, negative = inhibition [4] 11.4% | activity, negative = inhibition [5] -9.56% | Potency [6] > 46 µM | Potency [7] > 9.22 µM | activity change, negative = inhibition [8] -4.41% [at 11.4 µM] | outcome [9] | activity change, positive = activation [12] -30.1% [at 11.4 µM]

[N-]=[N+]=CC(=O)CC[C@H](N)C(=O)O
inactive: Potency [1] > 11.4 µM | activity change, negative = inhibition [2] 6.38% | Potency [3] | activity change, negative = inhibition [4] -6.88% | activity, negative = inhibition [5] 6.39% | Potency [6] > 46 µM | Potency [7] > 9.22 µM | activity change, negative = inhibition [8] 31.7% [at 11.4 µM] | outcome [9]

C[n+]1c(/C=C\c2ccc(O)c3ncccc23)[se]c2ccccc21
inactive: Potency [1] > 11.4 µM | activity change, negative = inhibition [2] -7.45% | activity change, negative = inhibition [3] -22.7% [at 2.29 µM] | activity change, negative = inhibition [4] -19% | activity, negative = inhibition [5] 13% | Potency [6] > 46 µM | Potency [7] > 9.22 µM | activity change, negative = inhibition [8] -13.6% [at 11.4 µM] | outcome [9] | activity change, positive = activation [12] -31.7% [at 11.4 µM]

COc1cc2c(cc1OC)[C@]13CC[N@+]4(C)CC5=CCO[C@H]6CC(=O)N2[C@@H]1[C@@H]6[C@@H]5C[C@]34O
inactive: Potency [1] > 11.4 µM | activity change, negative = inhibition [2] -12.3% | activity change, negative = inhibition [3] -11.4% [at 2.29 µM] | activity change, negative = inhibition [4] 4.86% | activity, negative = inhibition [5] -5.46% | Potency [6] > 46 µM | Potency [7] > 9.22 µM | activity change, negative = inhibition [8] 1.38% [at 11.4 µM] | outcome [9] | activity change, positive = activation [12] -28.5% [at 11.4 µM]

c1ccc2c(c1)Sc1ccccc1N2C[C@H]1CN2CCC1CC2
inactive: Potency [1] > 11.4 µM | activity change, negative = inhibition [2] 24.9% | Potency [3] | activity, negative = inhibition [5] 9.78% | Potency [6] > 46 µM | Potency [7] > 9.22 µM | activity change, negative = inhibition [8] 3.89% [at 11.4 µM] | outcome [9] | outcome [14]
active: activity change, negative = inhibition [4] -73.4% | Potency [13] 0.398 µM
